High-throughput results from PubChem BioAssay.
L3MBTL1 inh = inhibitors of human L3MBTL1; Potency, µM (highest dose often 57.1 µM), for inactives: at the top dose activity, negative = inhibition, hits mostly inhibitors; hit rate 0.66% among 230,000; AlphaScreen L3MBTL1–H3K9me1 peptide binding; Q9Y468; note: % is set by controls: 0 for no effect and ±100 for the full control effect; nearly all actives have a fitted effect of over 60% in size
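L3MBTL1 50 nM + b-AHA-H3(1-15)K9me1 75 nM, 30 min RT; compound added, 30 min RT; streptavidin donor/Ni-chelate acceptor beads 10 ug/mL each final, 30 min RT dark; AlphaScreen read.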
G9a block = G9a (human) methyltransferase inhibition; Q96KQ7; G9a H3K9 monomethylation, AlphaScreen, 2 h; Potency, µM (series often up to 102 µM), for the others: at the highest dose activity, negative = inhibition, hits mostly inhibitors; hit rate 8.8% among 350,000; note: % is set by controls: 0 for no effect and ±100 for the full control effect; nearly all actives have a fitted effect of over 75% in size
Target sequence (Q96KQ7 913-1193 limits assumed): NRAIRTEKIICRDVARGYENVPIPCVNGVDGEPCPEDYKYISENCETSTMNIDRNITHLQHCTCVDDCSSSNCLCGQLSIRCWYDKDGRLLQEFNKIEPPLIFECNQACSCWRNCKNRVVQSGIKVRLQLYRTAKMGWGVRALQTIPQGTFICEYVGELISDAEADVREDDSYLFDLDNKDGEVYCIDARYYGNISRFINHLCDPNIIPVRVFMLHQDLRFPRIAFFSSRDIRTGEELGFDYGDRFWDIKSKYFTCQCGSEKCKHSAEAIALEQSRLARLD
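G9a (20 nM) was preincubated 15 min with compound, then reacted 2 h at room temperature with 500 nM biotin-H3K9 peptide and 20 µM SAM. Monomethyl-H3K9 detected by AlphaScreen using anti-H3K9me1 antibody.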
JMJD2A Tudor = inhibitors of human JMJD2A Tudor domain. O75164. AlphaScreen JMJD2A-Tudor / H3K4me3 peptide binding. Potency, µM (series often up to 114 µM), for inactives: top-dose activity change, negative = inhibition, usual class: inhibitors. hit rate 4.4% among 390,000; note: % is set by controls: 0 for no effect and ±100 for the full control effect; nearly all actives have a fitted effect of over 50% in size
BAZ2B block = blocks human BAZ2B; Q9UIF8; AlphaScreen BAZ2B-H3K14Ac peptide displacement; Potency, µM (top dose mostly 114 µM), inactives show at the top dose activity change, negative = inhibition, most hits filed as inhibitors; hit rate 4.4% among 360,000; note: % is set by controls: 0 for no effect and ±100 for the full control effect; nearly all actives have a fitted effect of over 60% in size
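AlphaScreen luminescence quantifies BAZ2B engagement of H3K14Ac peptide; the protein and biotinylated peptide are both at 50 nM final, buffer PBS pH 7.4 with 0.01% Tween-20, all steps at room temperature.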
HP1b binding inh = blocks HP1-beta chromodomain binding to methylated histone tails; P83916; AlphaScreen HP1-beta / biotin-H3K9me3 peptide binding; Potency, µM (doses to about 114 µM), without a hit: at the top dose activity change, negative = inhibition, most hits filed as inhibitors; hit rate 0.56% among 390,000; note: nearly all actives have a fitted effect of over 70% in size
Target sequence (P83916 whole entry, looked up): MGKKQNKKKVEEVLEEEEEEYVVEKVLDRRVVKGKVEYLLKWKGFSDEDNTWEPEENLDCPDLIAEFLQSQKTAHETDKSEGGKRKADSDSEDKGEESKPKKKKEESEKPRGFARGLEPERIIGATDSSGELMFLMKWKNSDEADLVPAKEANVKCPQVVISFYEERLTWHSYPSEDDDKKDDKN
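AlphaScreen: HP1-beta (50 nM) preformed 30 min with biotin-H3(1-18)K9me3 peptide (50 nM) in PBS pH 7.4, 0.01% Tween-20. Compound added for 30 min at RT, then streptavidin donor/nickel chelate acceptor beads (10 ug/mL) for 30 min.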
* marks the source's active call; other numbers are inactive results; [ ] = dose if it differs, or a comment. Rows were chosen to be rich in hits. Some 11% of all compounds tested hit in one or more screens of this group. Calls come from the whole dose curve; as a rule, active = well fitted inhibition curve with a large enough effect; inconclusive = small, poorly fitted or top-dose-only effect; inactive = no such curve, though single readings can be large or run the other way. Potency is the fitted concentration of half-maximal effect.

CCN(C(=O)Cn1c(=O)n(CCCS(=O)(=O)C2CCCCC2)c(=O)c2ccccc21)c1cccc(C)c1 was read as G9a block 7.8%[59 µM], JMJD2A Tudor -3.1%, BAZ2B block -3.1% and HP1b binding inh 32.3%.
Screening Cc1ccc(S(=O)(=O)CCC(=O)Oc2ccc(-c3nnco3)cc2)cc1 returned L3MBTL1 inh -5.3%, G9a block 20µM*, JMJD2A Tudor -0.7%, BAZ2B block -2.5% and HP1b binding inh 33.0%.
Screening O=C(CCSCc1ccccc1F)N1CCN(c2ccc(F)cc2)CC1 returned G9a block 2.6%[59 µM], JMJD2A Tudor -22.3%, BAZ2B block -16.5% and HP1b binding inh 13.1%.
Screening Cc1cc(O)ccc1NS(=O)(=O)c1ccc2c3c(cccc13)C(=O)N2 returned G9a block -22.4%, JMJD2A Tudor -17.2%, BAZ2B block -26.8% and HP1b binding inh 8.8%.
`Cc1ccccc1Nc1cc(C(=O)NC2CCC(C)CC2)c2ccccc2n1` (configuration not stated) gave G9a block 7.5%[59 µM], JMJD2A Tudor -11.0% and HP1b binding inh 39.0%.
O=C(c1ccc(C(F)(F)F)cc1)N1CCC(=O)N(C(COCc2ccccc2)Cc2ccccc2)CC1 (configuration not stated) was read as L3MBTL1 inh -2.3%, G9a block 56.2µM*, JMJD2A Tudor -15.0%, BAZ2B block -38.5% and HP1b binding inh 49.8%.
Screening CCC(C)NC(=O)CC1Oc2ccc(Cl)cc2NC1=O (configuration not stated) returned G9a block 44.7µM*, JMJD2A Tudor -10.6%, BAZ2B block 10.5% and HP1b binding inh 47.1%.
For CCn1c(CNC(=O)Cc2ccc(OC)cc2)nnc1SCC(=O)c1ccc(Br)cc1 the results were G9a block 0.4%, JMJD2A Tudor -17.9%, BAZ2B block 4.9% and HP1b binding inh 6.3%.
Screening O=c1c2ccccc2nnn1CSc1nnc(Nc2ccccc2)s1 returned L3MBTL1 inh 4.0%, G9a block 44.7µM*, JMJD2A Tudor 1.0%, BAZ2B block -4.3% and HP1b binding inh 24.2%.
`O=C1Nc2ccc(I)cc2/C1=C/c1cc(Br)c(O)c(Br)c1` gave G9a block 21.2µM*.
For O=C(CCn1c(=O)c2cccn2c2ccc(F)cc21)NCCc1ccccc1Cl the results were G9a block -0.3%[59 µM], JMJD2A Tudor -2.6%, BAZ2B block 1.5% and HP1b binding inh 36.8%.
For CC1NC(=O)NC1CCCCC(=O)O (configuration not stated) the results were L3MBTL1 inh 2.7%, G9a block 21.5%[59 µM], JMJD2A Tudor 0.0%[11.4 µM] and HP1b binding inh -19.4%.
`O=C(CCc1nc2cccnc2n1Cc1cccs1)Nc1cccc(Cl)c1` gave G9a block 7.7%[59 µM], JMJD2A Tudor -25.5%, BAZ2B block -15.7% and HP1b binding inh 20.8%.
N#C/C(=N/Nc1ccccc1[N+](=O)[O-])C(N)=S was read as G9a block 1.12µM*, JMJD2A Tudor -22.1%, BAZ2B block -17.9% and HP1b binding inh 11.8%.
C[C@@H](C(=O)NCCc1c[nH]c2ccccc12)[C@@H]1C[C@@]1(C)[C@@H](NC(=O)OCc1ccccc1)c1ccccc1 was read as L3MBTL1 inh -9.7%, G9a block 44.7µM*, JMJD2A Tudor inconclusive, BAZ2B block -34.8% and HP1b binding inh 3.6%.
Screening COc1ccc(NC2CCCN(C(=O)CCOc3ccccc3)C2)cc1 (configuration not stated) returned JMJD2A Tudor inconclusive, BAZ2B block 25.1µM* and HP1b binding inh -19.2%.
For Cc1ccc(-c2nc3ncccn3c2NC2CCCC2)o1 the results were G9a block inconclusive, JMJD2A Tudor -26.0%, BAZ2B block -33.6% and HP1b binding inh 13.7%.
O=C(NCC1CCCO1)c1ccc2c(=O)n(CC3CCCO3)c(=S)[nH]c2c1 (configuration not stated) was read as G9a block inconclusive, JMJD2A Tudor 7.94µM*, BAZ2B block inconclusive and HP1b binding inh 28.7%.
`CC(=O)c1ccc(S(=O)(=O)N2CCN(C(=O)c3ccc(COc4ccccc4)o3)CC2)cc1` gave L3MBTL1 inh -2.2%, G9a block 50.1µM*, JMJD2A Tudor -27.6%, BAZ2B block -3.0% and HP1b binding inh 5.6%.
CCCCOc1ccc(C(=O)N(Cc2ccc(C(C)C)cc2)C2CCS(=O)(=O)C2)cc1 (configuration not stated) was read as G9a block 2.6%[59 µM], JMJD2A Tudor -17.9%, BAZ2B block -17.7% and HP1b binding inh 21.0%.
C=C1CCN(C(CC(C)C)C(=O)NN2CCOCC2)S(=O)(=O)c2ccccc21 (configuration not stated) was read as JMJD2A Tudor 4.8% and HP1b binding inh 19.1%.
Screening S=C(Nc1cccc(Cl)c1)N1CCN(c2ccccn2)CC1 returned L3MBTL1 inh 3.0%, JMJD2A Tudor -11.8%, BAZ2B block 5.8% and HP1b binding inh 37.8%.
Cc1cc(C)c(Nc2nn3c(=O)c4cc5c(cc4nc3s2)OCO5)c(C)c1 was read as G9a block 2.24µM*, JMJD2A Tudor -32.1%, BAZ2B block -1.5% and HP1b binding inh inconclusive.
Screening COc1ccc(N)cc1NC(=O)CN1CCCC1 returned L3MBTL1 inh -2.0%, G9a block inconclusive, JMJD2A Tudor -17.7%, BAZ2B block -28.2% and HP1b binding inh -7.6%.
CCOC(=O)N1CCN(S(=O)(=O)c2ccc(C(=O)Nc3sc4c(c3C(N)=O)CCN(CC)C4)cc2)CC1 was read as G9a block 50.1µM*, JMJD2A Tudor -26.4%, BAZ2B block inconclusive and HP1b binding inh 22.1%.
For Cc1ccc(S(=O)(=O)c2nc(-c3ccccc3F)oc2N2CCCCC2)cc1 the results were G9a block inconclusive, JMJD2A Tudor -22.5%, BAZ2B block inconclusive and HP1b binding inh -17.1%.
CCn1c(CC(=O)Nc2cccc(OC)c2)nnc1SCC(=O)N1CCN(c2ccccc2)CC1 was read as L3MBTL1 inh 24.1%[11.4 µM], G9a block 12.6µM*, JMJD2A Tudor -24.7%, BAZ2B block -28.2% and HP1b binding inh 6.3%.
For CC(C)c1ccc(NC2CCCN(C(=O)CN3CCCC3=O)C2)cc1 (configuration not stated) the results were G9a block 0.9%[59 µM], JMJD2A Tudor -20.3%, BAZ2B block -21.2% and HP1b binding inh 57.3%.
